Measured values: PubChem BioAssay
Calls of active or inactive are those of the source. The rule behind the calls is not given here.

These compounds were tested against Pantothenate synthetase (Mycobacterium tuberculosis (strain ATCC 25618 / H37Rv)) (UniProt P9WIL5) (assay: Coupled enzyme confirmation of inhibitors against recombinant Mtb PanC (AID 375;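 note: 0% = full reaction with vehicle and 100% = no enzyme background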)). Conditions: coupled enzyme assay; at 10 µM, stronger effect = higher value.
Sequence of Pantothenate synthetase (Mycobacterium tuberculosis (strain ATCC 25618 / H37Rv)) (P9WIL5 whole entry, looked up): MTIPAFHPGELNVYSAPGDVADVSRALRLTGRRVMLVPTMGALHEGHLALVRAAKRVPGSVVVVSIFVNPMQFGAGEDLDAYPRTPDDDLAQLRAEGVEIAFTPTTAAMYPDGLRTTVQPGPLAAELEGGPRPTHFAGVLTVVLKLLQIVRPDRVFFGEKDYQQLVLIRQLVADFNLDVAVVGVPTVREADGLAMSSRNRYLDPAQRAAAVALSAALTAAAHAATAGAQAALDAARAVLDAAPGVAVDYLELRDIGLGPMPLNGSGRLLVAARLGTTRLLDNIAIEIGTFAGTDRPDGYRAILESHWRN

SMILES	inhibition
COC(=O)c1cc2ccsc2n1CC(=O)N(C)c1ccccc1	10% (inactive)
CCCCCn1c(CN2CCN(C(=O)c3ccco3)CC2)nc2c1c(=O)n(C)c(=O)n2C	1% (inactive)
COc1cccc(-c2nc(CS(=O)(=O)CC(=O)N3CCc4ccccc4C3)c(C)o2)c1	4% (inactive)
CCC(C)C(=O)Nc1nc2c(s1)C(=O)CC(C)(C)C2 (stereo unspecified)	10% (inactive)
CC(=O)Nc1ccc(S(=O)(=O)NCC(C)NS(=O)(=O)c2ccc(NC(C)=O)cc2)cc1 (stereo unspecified)	2% (inactive)
CCOC(=O)Cc1nnc(NC(=O)CSc2nnc3c4ccccc4n(C(C)C)c3n2)s1	1% (inactive)
COc1cc2c(cc1OC)CN(Cc1nc3ccsc3c(=O)[nH]1)CC2	6% (inactive)
CC(OC1=CC(=O)CCC1)C(=O)c1ccccc1 (stereo unspecified)	2% (inactive)
CC(NC(=O)NCCCC(=O)O)(C(F)(F)F)C(F)(F)F	0% (inactive)
Clc1cccc(-c2nnc3sc(-c4ccccc4)nn23)c1	0% (inactive)
COCCCN(Cc1ccccn1)S(=O)(=O)Cc1ccccc1	0% (inactive)
Cc1ccc2c(c1)NC(=O)C(CC(=O)NCCN(CC(C)C)CC(C)C)O2 (stereo unspecified)	2% (inactive)
Cc1cc(Cl)ccc1OCCCC(=O)N1CCOCC1	0% (inactive)
CCOc1ccccc1NS(=O)(=O)c1c(C)noc1C	0% (inactive)
Cn1c(=O)c(=O)n(C)c2cc(S(=O)(=O)N3CCN(c4cccc(C(F)(F)F)c4)CC3)ccc21	9% (inactive)
COc1ccc(OC)c(C2C(C(=O)Nc3cccnc3)=C(C)NC3=C2C(=O)CCC3)c1 (stereo unspecified)	0% (inactive)
